Assay [1] can be described thus: P-glycoprotein substrates identified in KB-8-5-11 adenocarcinoma cell line, qHTS therapeutic library screen (AID 1346987). Further: nearly all actives have a fitted effect of over 65% in size. Further: potency means the concentration at half of the fitted maximal effect. The following applies: KB-8-5-11 (P-gp overexpressing) viability, CellTiter-Glo, 72 h; series mostly up to 44.5 µM. The gist of the method:
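KB-8-5-11, a colchicine-selected P-gp-overexpressing KB-3-1 subline, was grown without colchicine for the assay. Cells were seeded at 500 cells/well, dosed in concentration-response and incubated 72 h at 37 degree C, 5% CO2. Viability was read by CellTiter-Glo luminescence.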

A short description of assay [2]: NS1 protein of Zika virus - qHTS assay to identify small molecule inhibitors in human HEK 293 cells (AID 1347053). Further: nearly all actives have a fitted effect of over 55% in size. The settings on record: HEK293 ZIKV MR766 infection, NS1 TR-FRET, 24 h; series mostly up to 46.1 µM. An outline of the steps: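 Inhibition of NS1 expression was scored in HEK 293 cells given compound 1 h ahead of MR766 virus (MOI = 0.5). Following 24 h at 37 C, two anti-NS1 antibodies generated a TR-FRET signal, scaled between uninfected and infected controls.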

The record followed here is PubChem BioAssay (NCATS).

Molecules are shown by their SMILES. Where “and” joins values, the source holds several entries; their conditions need not be identical. Identical values can stand only once. Records with an inconclusive call do not appear. A call without a number means that no potency is given here. Calls of active or inactive are those of the source. The call rests on the fitted dose curve; in most records, active means well fitted curve in the direction sought with a large enough effect; inconclusive means small, poorly fitted or top-dose-only effect, or another doubt; inactive means no such curve, though single readings can be large; an effect the other way counts as inactive or inconclusive.

As to `C[N+]1(C)[C@@H]2CC[C@H]1CC(OC(=O)C(CO)c1ccccc1)C2` (stereo partly drawn), the Potency result in assay [1] and in assay [2] was “inactive” each time.

With `Cc1cccc(Cc2cnc[nH]2)c1C`, the Potency result in assay [1] and in assay [2] was “inactive” in each case.

Consider `CCC(=O)OC1(c2ccccc2)CCN(C)CC1`, for which the Potency result in assay [1] and in assay [2] was “inactive” in each case.

Take `CC(C)=C[C@@H]1[C@@H](C(=O)OCc2coc(Cc3ccccc3)c2)C1(C)C`: the Potency result in assay [1] and in assay [2] was “inactive” in each case.

As for `Nc1ccc(N)cc1`, the Potency result in assay [1] and in assay [2] was “inactive” throughout.

With `Cc1nc2ccccc2c(=O)n1-c1ccccc1Cl`, the Potency result in assay [1] and in assay [2] was “inactive” throughout.

`NC1(c2ccccc2)CCCCC1`: the Potency entry in assay [1] and in assay [2] was “inactive” throughout.

Turning to `CC1N=C(N)OC1c1ccccc1` (stereo not drawn), the Potency result in assay [1] and in assay [2] was “inactive” throughout.

Turning to `O=C(O)CCCCCCNC1c2ccccc2CCc2ccccc21`, the Potency entry in assay [1] and in assay [2] was “inactive” in each case.

For the compound `C[C@]12CC[C@H]3[C@@H](CC=C4C[C@@H](O)CC[C@@]43C)[C@@H]1CC[C@@H]2O`, the Potency in assay [1] is 11.6 µM (active). Besides, the Potency result in assay [2] is “inactive”.

With `CCC(OC(C)=O)C(CC(C)NC)(c1ccccc1)c1ccccc1` (stereo not drawn), the Potency in assay [1] was 20 µM (active). The Potency entry in assay [2] is “inactive”.

Regarding `COP(=O)(OC)C(O)C(Cl)(Cl)Cl` (stereo not drawn), the Potency result in assay [1] and in assay [2] was “inactive” throughout.

Take `CC[n+]1c(-c2ccccc2)c2cc(N)ccc2c2ccc(N)cc21`: the Potency entry in assay [1] and in assay [2] was “inactive” throughout.

For the compound `C[C@H]1C(=O)O[C@@H]2CCN3CC=C(COC(=O)[C@](C)(O)[C@]1(C)O)[C@H]23`, the Potency result in assay [1] and in assay [2] was “inactive” in each case.

For `CC(C)C(Br)C(=O)NC(N)=O` (stereo not drawn), the Potency entry in assay [1] and in assay [2] was “inactive” in each case.

`O=C(CCl)c1ccc(Cl)cc1Cl`: the Potency in assay [1] is 2.91 µM (active) and 11.2 µM (active). Moreover, the Potency entry in assay [2] is “inactive”.

For `COc1cc(N)c(Cl)cc1C(=O)NC1CN2CCC1CC2` (stereo not drawn), the Potency entry in assay [1] and in assay [2] was “inactive” each time.

As to `CN(C)CCc1c[nH]c2cccc(O)c12`, the Potency entry in assay [1] and in assay [2] was “inactive” each time.

For `Oc1c(Br)cc(Br)cc1Br`, the Potency result in assay [1] and in assay [2] was “inactive” in each case.

Consider `CN1CCc2cc(Cl)c(O)cc2[C@H]2c3ccccc3CC[C@@H]21`, for which the Potency result in assay [1] and in assay [2] was “inactive” throughout.

Consider `CC(C)[N+](C)(CCC(C(N)=O)(c1ccccc1)c1ccccc1)C(C)C`, for which the Potency entry in assay [1] and in assay [2] was “inactive” throughout.

For `C[C@@H]1O[C@@H](O[C@@H]2C=C3CC[C@@H]4[C@H](CC[C@]5(C)[C@@H](c6ccc(=O)oc6)CC[C@]45O)[C@@]3(C)CC2)[C@H](O)[C@H](O)[C@H]1O`, the Potency in assay [1] is 0.0197 µM (active). Further, the Potency entry in assay [2] was “inactive”.

As to `C#C[C@]1(O)CC[C@H]2[C@@H]3CCC4=CC(=O)CCC4=C3C=C[C@@]21CC`, the Potency in assay [1] was 2.06 µM (active). Besides, in assay [2], the Potency result was “inactive”.

With `COCC(=O)N(c1c(C)cccc1C)C(C)C(=O)OC` (stereo not drawn), the Potency result in assay [1] and in assay [2] was “inactive” each time.

Turning to `COc1cc(C[C@@H](C)N)c(OC)cc1Br`, the Potency entry in assay [1] and in assay [2] was “inactive” in each case.

For the compound `CCOC(=O)NC(O)C(Cl)(Cl)Cl` (stereo not drawn), the Potency entry in assay [1] and in assay [2] was “inactive” in each case.

As for `C[C@@H]1CN(C2CCC(C#N)(c3ccc(F)cc3)CC2)CC[C@]1(C(=O)O)c1ccccc1` (stereo partly drawn), the Potency result in assay [1] and in assay [2] was “inactive” in each case.

Consider `CCOP(=S)(OCC)O/N=C(\C#N)c1ccccc1`, for which the Potency entry in assay [1] and in assay [2] was “inactive” throughout.

As to `Cc1nnc2n1-c1sc(CCC(=O)N3CCOCC3)cc1C(c1ccccc1Cl)=NC2`, the Potency entry in assay [1] and in assay [2] was “inactive” each time.

For the compound `C[C@]12Cc3nonc3C[C@@H]1CC[C@@H]1[C@@H]2CC[C@@]2(C)[C@H]1CC[C@]2(C)O`, the Potency in assay [1] was 5.8 µM (active). The Potency entry in assay [2] was “inactive”.

Turning to `C=CCOC(Cn1ccnc1)c1ccc(Cl)cc1Cl` (stereo not drawn), the Potency in assay [1] was 20.6 µM (active). Also, the Potency result in assay [2] is “inactive”.

`CC[C@]1(O)CC[C@H]2[C@@H]3CCC4=CCCC[C@@H]4[C@H]3CC[C@@]21C`: the Potency in assay [1] was 6.51 µM (active). For the same compound, the Potency entry in assay [2] was “inactive”.

Consider `Oc1ccc2[nH]cc(CCCCN3CC=C(c4ccccc4)CC3)c2c1`, for which the Potency result in assay [1] and in assay [2] was “inactive” throughout.

Regarding `CN(C)C(=O)Oc1cc(OC(=O)N(C)C)cc(C(O)CNC(C)(C)C)c1` (stereo not drawn), the Potency entry in assay [1] and in assay [2] was “inactive” in each case.
